Assay results published in the supplement of paper PMC10811239.

Legend:
[1] = system: LEGO organoid PTCC (PTEN-/-; TP53-/-; CDKN2A-/-; CDKN2B-/-); test: bioluminescence (viable cell) signal fold change after vs before treatment, normalised to DMSO (ratio); higher = more tumour cell growth / less inhibition; conditions: 10 µM; treatment time 6 days
Method: (§1)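 Luc2-labelled iPSC-derived glioblastoma-like organoids (LEGOs, genotypes PT = PTEN-/-;TP53-/-, PTCC = plus CDKN2A/B-/-, PTN = plus NF1-/-) were treated with 10 uM drug for 6 days (applied every other day) at 37 C. Bioluminescence imaging was done before treatment and 2 days after the last dose. BLI signals were normalised to the DMSO control on the same day and then to the pre-treatment signal (N=3).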

[2] = system: LEGO organoid PTN (PTEN-/-; TP53-/-; NF1-/-); test: as above; conditions: 10 µM; treatment time 6 days
Method: as §1

Row | SMILES | bioluminescence [1] | bioluminescence [2]
1 | Cl.Cl.OCCOCCN1CCN(C(c2ccccc2)c2ccc(Cl)cc2)CC1 (centres undefined) [Hydroxyzine dihydrochloride] | 0.859 | 2.31
2 | CCOC(=O)C1=C(C)NC(C)=C(C(=O)OC)C1c1cccc(Cl)c1Cl (centres undefined) [Felodipine] | 1.16 | 1.04
3 | Cl.N=C1CCCN1Cc1[nH]c(=O)[nH]c(=O)c1Cl [Tipiracil hydrochloride] | 1.21 | 0.848
4 | CN(C)CCOC(C)(c1ccccc1)c1ccccn1.O=C(O)CCC(=O)O (centres undefined) [Doxylamine succinate] | 1.17 | 0.999
5 | CC[C@H](C)C(=O)O[C@H]1C[C@@H](C)C=C2C=C[C@H](C)[C@H](CC[C@@H]3C[C@@H](O)CC(=O)O3)[C@H]21 [Lovastatin] | 1.02 | 0.3
6 | CS(=O)(=O)OCCCCOS(C)(=O)=O [Busulfan] | 1.3 | 2.3
7 | CC1=C(/C=C/C(C)=C/C=C/C(C)=C/C(=O)O)C(C)(C)CCC1 [Tretinoin] | 0.531 | 1.41
8 | C#CCN[C@@H]1CCc2ccccc21 [Rasagiline] | 1.19 | 0.976
9 | CCC1(c2ccccc2)C(=O)NCNC1=O [Primidone] | 0.824 | 0.89
10 | NC(=O)N1c2ccccc2CC(=O)c2ccccc21 [Oxcarbazepine] | 0.951 | 1.05
11 | N[C@H](C(=O)O)[C@H](O)c1ccc(O)c(O)c1 [Droxidopa] | 2.59 | 3.13
12 | CCN(CC)C(=O)[C@@]1(c2ccccc2)C[C@H]1CN.Cl [Milnacipran ((1S-cis) hydrochloride)] | 2.09 | 0.808
